Source: PubChem (National Center for Advancing Translational Sciences (NCATS))
Luc counter = counter-screen: inhibitors of Kinase-Glo firefly luciferase | Q27757 | Kinase-Glo luciferase, ATP luminescence, 8 min | Potency, µM (highest dose often 38.3 µM), for the others: at the highest dose activity change, negative = inhibition, hits mostly inhibitors | 200,000 compounds, 0.28% hits; further: nearly all actives have a fitted effect of over 60% in size
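Luminescence was the read-out, taken after 8-minute incubation at ambient temperature. Luciferase turned over luciferin with 10 uM ATP in imidazole pH 7.2 buffer containing KCl, MgCl2, Tween 20 and BSA.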
VP16 counter = Gal4-VP16 reporter inhibition counter-screen | Drosophila S2 Gal4-VP16 UAS-luciferase, luminescence, 20 h | Potency, µM (top dose mostly 53.6 µM), without a hit: top-dose activity, negative = inhibition, usual class: inhibitors | 310,000 compounds, 3.5% hits;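 further: Gal4-VP16 expression switched on by copper sulfate through the metallothionein promoter; nearly all actives have a fitted effect of over 50% in size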
RORgamma inh = inhibitors of mouse ROR gamma transcriptional activity | 310,000 compounds, 5.4% hits | P51450 | Drosophila S2 Gal4-RORgamma UAS-luciferase reporter, 20 h | AID 2551 | Potency, µM (highest dose often 53.6 µM), for inactives: at the highest dose activity change, negative = inhibition, most hits filed as inhibitors; further: nearly all actives have a fitted effect of over 60% in size
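Luminescence from a UAS-regulated Photinus luciferase reporter in stably transfected Drosophila Schneider cells is measured; decreased signal marks ROR gamma inhibition. Fusion expression is induced by 700 uM copper sulfate for 20 hr.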
* hit, by the source's call; ! = a repeat was not active; [ ] = dose if it differs, or a comment. An excerpt weighted towards active compounds, which were near 6.2% of everything screened. The call rests on the fitted dose curve; in most records, active means well fitted curve in the direction sought with a large enough effect; inconclusive means small, poorly fitted or top-dose-only effect, or another doubt; inactive means no such curve, though single readings can be large; an effect the other way counts as inactive or inconclusive. On the % scale 0 is the no-effect control and ±100 the full control effect; potency means the concentration at half of the fitted maximal effect.

How did S=C(Nc1cccnc1)NC1CC2CCC1C2 (stereo not given) do in these assays?
VP16 counter: -5%; RORgamma inh: -6%

Results for Cc1cc(C(=O)N/N=C/c2ccncc2)c2ccccc2n1 ?
VP16 counter: -2%; RORgamma inh: -36%

What do the screens show for `Clc1nccnc1-c1ccccc1`?
Luc counter: 1%; VP16 counter: 4%; RORgamma inh: -9%

How did COCCn1c(C23CC4CC(CC(C4)C2)C3)n[nH]c1=S do in these assays?
Luc counter: -4%; VP16 counter: 1.1µM*; RORgamma inh: 4µM*

Results for C=CCn1c(O)c(N=NC(=O)c2ccccc2NS(=O)(=O)c2cccs2)c2ccccc21 ?
VP16 counter: -19%; RORgamma inh: inconclusive

Results for C=C1c2ccccc2O[C@H](C(=O)OCC)[C@@H]1CCC(C)C (tested in a mixture with another compound) ?
Luc counter: -2%[39.9 µM]; VP16 counter: -3%; RORgamma inh: inconclusive

Results for CCOC(=O)C(Cc1ccc(O)cc1)NC(=O)CCc1c[nH]c2ccccc12 (stereo not given) ?
VP16 counter: -12%; RORgamma inh: 8%

How did O=C(/C=C/c1ccccc1)Nc1ncn[nH]1 do in these assays?
Luc counter: -20%; VP16 counter: inconclusive; RORgamma inh: 14µM*

Results for O=C(Nc1ncccc1Cl)c1ccc2c(c1)OCCO2 ?
Luc counter: inconclusive; VP16 counter: -11%; RORgamma inh: -36%

Results for COc1cccc2cc(C(=O)Nc3ccccc3C)/c(=N/O)oc12 ?
VP16 counter: 1%; RORgamma inh: 0%

What do the screens show for `CC1CCCCC1NC(=S)Nc1cccc(S(=O)(=O)N(C)C)c1` (stereo not given)?
Luc counter: 0%; VP16 counter: 5%[10 µM]; RORgamma inh: inconclusive

Results for O=c1[nH]c(CN(CCc2ccccc2)S(=O)(=O)c2ccc(Cl)cc2)nc2ccccc12 ?
Luc counter: -4%; VP16 counter: 6.3µM*; RORgamma inh: 4.5µM*

How did CC(=O)/C(=N\Nc1ccc(Cl)cc1)Sc1nnc(-c2ccccc2)n1-c1ccccc1 do in these assays?
Luc counter: 0%; VP16 counter: 6.3µM*; RORgamma inh: 6.3µM*

What do the screens show for `COc1ccccc1NC(=O)c1nnn(CC(=O)Nc2ccccc2)c1N`?
Luc counter: 0%; VP16 counter: -1%; RORgamma inh: inconclusive

Results for O=C(Nc1ccc(-c2cn3ccccc3n2)cc1)c1ccc(Cl)cc1 ?
Luc counter: -2%; VP16 counter: 1%; RORgamma inh: -43%

Results for Cc1cc(C(=O)N/N=C/c2ccc(-c3ccccc3Cl)o2)n[nH]1 ?
Luc counter: -2%; VP16 counter: inconclusive; RORgamma inh: inconclusive

How did CCCC(=O)Nc1nc(CC(=O)OCC)cs1 do in these assays?
Luc counter: 1%; VP16 counter: -5%; RORgamma inh: 20%

How did CC/C(=N\NC(=S)Nc1cccc(C)c1)c1ccccc1 do in these assays?
Luc counter: -3%; VP16 counter: inconclusive; RORgamma inh: inconclusive

What do the screens show for `CCOC(=O)Cn1c2c(c(=N)c3c1CCC3)CCC2`?
Luc counter: -3%; VP16 counter: -4%; RORgamma inh: 31%

How did Cn1c(OCc2cccnc2)nc2c1c(=O)n(Cc1ccc(Br)cc1)c(=O)n2C do in these assays?
Luc counter: -2%; VP16 counter: inconclusive; RORgamma inh: 3.5µM*

What do the screens show for `COc1ccccc1C(=O)NNC(=O)C(=O)Nc1ccc(C)cc1`?
VP16 counter: 3%; RORgamma inh: 11µM*

What do the screens show for `COC(=O)C1=C[C@@H](C(=O)OC)[C@@H]2C3=C(C(=O)[C@]2(C)NC(=O)c2ccccc2)[C@H](C)[C@@H]2C(=O)NC(=O)[C@@H]2[C@@H]3C1`?
VP16 counter: 2%; RORgamma inh: -12%

What do the screens show for `OCC[C@@H]1C[C@@H](O)[C@H](O)[C@@]2(CCCc3ccccc3O2)O1`?
VP16 counter: 1%; RORgamma inh: -11%

How did COc1cccc(OC)c1C(=O)NC(C)C12CC3CC(CC(C3)C1)C2 (stereo not given) do in these assays?
Luc counter: -3%; VP16 counter: -2%; RORgamma inh: -17%

How did O=C(CCc1nc(-c2ccccc2Cl)no1)NC1CCCCC1 do in these assays?
VP16 counter: 3%; RORgamma inh: 11%

How did CCOc1ccccc1NC(=S)N1CCCCCC1 do in these assays?
VP16 counter: inconclusive; RORgamma inh: 14µM*

Results for CC/C(=C(\c1ccccc1)c1ccc(OCCN(C)C)cc1)c1ccccc1 ?
Luc counter: -3%; VP16 counter: 32µM*!; RORgamma inh: 10µM*!

How did COc1ccc(CN2CCN(C(=O)Cn3nc(C)n4cccc4c3=O)CC2)c(OC)c1OC do in these assays?
VP16 counter: 4%; RORgamma inh: 9%
